# According to publication PMC11062922 (Nature Chemical Biology, 2023):
# Where two headings read alike, the source gives them in different places.
# How the values were obtained:
# Details in all cases: read-out: apparent Kd, n = 1
# PRKD1 = test system: PRKD1
# PTK2B = test system: PTK2B
# SIK3 = test system: SIK3
# [1] = compound concentrations:100 nM and 1000 nM (sheet 'Lestaurtinib' of Supplementary Table 1),run:Lestaurtinib_02443_R3,Plate:MR009
# [2] = compound concentrations:100 nM and 1000 nM (sheet 'Lestaurtinib' of Supplementary Table 1),run:Lestaurtinib_02473_R3,Plate:MR010
# [3] = compound concentrations:100 nM and 1000 nM (sheet 'Lestaurtinib' of Supplementary Table 1),run:Lestaurtinib_02496_R1,Plate:MR013
# [4] = compound concentrations:100 nM and 1000 nM (sheet 'Lestaurtinib' of Supplementary Table 1),run:Lestaurtinib_02496_R3,Plate:MR013
substance,measurement,setting,value
Lestaurtinib,potency estimated from few doses,"PRKD1; compound concentrations:100 nM and 1000 nM (sheet 'Lestaurtinib' of Supplementary Table 1),run:Lestaurtinib_02584_R2,Plate:MR017",206 nM
same,potency estimated from few doses,"PRKD1; compound concentrations:100 nM and 1000 nM (sheet 'Lestaurtinib' of Supplementary Table 1),run:Lestaurtinib_02584_R3,Plate:MR017",278 nM
same,potency estimated from few doses,"PRKD1; compound concentrations:100 nM and 1000 nM (sheet 'Lestaurtinib' of Supplementary Table 1),run:Lestaurtinib_02601_R1,Plate:MR018",99.8 nM
same,potency estimated from few doses,"PRKD1; compound concentrations:100 nM and 1000 nM (sheet 'Lestaurtinib' of Supplementary Table 1),run:Lestaurtinib_02606_R1,Plate:MR019",131 nM
same,potency estimated from few doses,"PRKD1; compound concentrations:100 nM and 1000 nM (sheet 'Lestaurtinib' of Supplementary Table 1),run:Lestaurtinib_02606_R3,Plate:MR019",135 nM
same,potency estimated from few doses,"PRKD1; compound concentrations:100 nM and 1000 nM (sheet 'Lestaurtinib' of Supplementary Table 1),run:Lestaurtinib_02724_R3,Plate:MR021",41.4 nM
same,potency estimated from few doses,"PRKD1; compound concentrations:100 nM and 1000 nM (sheet 'Lestaurtinib' of Supplementary Table 1),run:Lestaurtinib_02741_R1,Plate:MR023",13.3 nM
same,potency estimated from few doses,"PRKD1; compound concentrations:100 nM and 1000 nM (sheet 'Lestaurtinib' of Supplementary Table 1),run:Lestaurtinib_02741_R3,Plate:MR023",17.5 nM
same,potency estimated from few doses,"PRKD1; compound concentrations:100 nM and 1000 nM (sheet 'Lestaurtinib' of Supplementary Table 1),run:Lestaurtinib_02748_R2,Plate:MR024",208 nM
same,potency estimated from few doses,"PRKD1; compound concentrations:100 nM and 1000 nM (sheet 'Lestaurtinib' of Supplementary Table 1),run:Lestaurtinib_02748_R3,Plate:MR024",254 nM
same,potency estimated from few doses,"PRKD1; compound concentrations:100 nM and 1000 nM (sheet 'Lestaurtinib' of Supplementary Table 1),run:Lestaurtinib_02795_R3,Plate:MR022",193 nM
same,potency estimated from few doses,"PRKD1; compound concentrations:100 nM and 1000 nM (sheet 'Lestaurtinib' of Supplementary Table 1),run:Lestaurtinib_02896_R3,Plate:MR030",141 nM
same,potency estimated from few doses,"PTK2B; compound concentrations:100 nM and 1000 nM (sheet 'Lestaurtinib' of Supplementary Table 1),run:Lestaurtinib_02339_R2,Plate:MR001",971 nM
same,potency estimated from few doses,"PTK2B; compound concentrations:100 nM and 1000 nM (sheet 'Lestaurtinib' of Supplementary Table 1),run:Lestaurtinib_02422_R1,Plate:MR006",859 nM
same,potency estimated from few doses,"PTK2B; compound concentrations:100 nM and 1000 nM (sheet 'Lestaurtinib' of Supplementary Table 1),run:Lestaurtinib_02437_R3,Plate:MR007",800 nM
same,potency estimated from few doses,PTK2B; [1],928 nM
same,potency estimated from few doses,PTK2B; [2],58.4 nM
same,potency estimated from few doses,"PTK2B; compound concentrations:100 nM and 1000 nM (sheet 'Lestaurtinib' of Supplementary Table 1),run:Lestaurtinib_02487_R1,Plate:MR012",209 nM
same,potency estimated from few doses,PTK2B; [3],974 nM
same,potency estimated from few doses,"PTK2B; compound concentrations:100 nM and 1000 nM (sheet 'Lestaurtinib' of Supplementary Table 1),run:Lestaurtinib_02496_R2,Plate:MR013",703 nM
same,potency estimated from few doses,PTK2B; [4],966 nM
same,potency estimated from few doses,"PTK2B; compound concentrations:100 nM and 1000 nM (sheet 'Lestaurtinib' of Supplementary Table 1),run:Lestaurtinib_02572_R1,Plate:MR015",615 nM
same,potency estimated from few doses,"PTK2B; compound concentrations:100 nM and 1000 nM (sheet 'Lestaurtinib' of Supplementary Table 1),run:Lestaurtinib_02572_R2,Plate:MR015",666 nM
same,potency estimated from few doses,"PTK2B; compound concentrations:100 nM and 1000 nM (sheet 'Lestaurtinib' of Supplementary Table 1),run:Lestaurtinib_02748_R1,Plate:MR024",954 nM
same,potency estimated from few doses,"PTK2B; compound concentrations:100 nM and 1000 nM (sheet 'Lestaurtinib' of Supplementary Table 1),run:Lestaurtinib_03172_R3,Plate:MR031",1240 nM
same,potency estimated from few doses,"SIK3; compound concentrations:100 nM and 1000 nM (sheet 'Lestaurtinib' of Supplementary Table 1),run:Lestaurtinib_02339_R3,Plate:MR001",1990 nM
same,potency estimated from few doses,"SIK3; compound concentrations:100 nM and 1000 nM (sheet 'Lestaurtinib' of Supplementary Table 1),run:Lestaurtinib_02367_R3,Plate:MR003",2180 nM
same,potency estimated from few doses,"SIK3; compound concentrations:100 nM and 1000 nM (sheet 'Lestaurtinib' of Supplementary Table 1),run:Lestaurtinib_02381_R2,Plate:MR004",2120 nM
same,potency estimated from few doses,"SIK3; compound concentrations:100 nM and 1000 nM (sheet 'Lestaurtinib' of Supplementary Table 1),run:Lestaurtinib_02381_R3,Plate:MR004",1930 nM
same,potency estimated from few doses,"SIK3; compound concentrations:100 nM and 1000 nM (sheet 'Lestaurtinib' of Supplementary Table 1),run:Lestaurtinib_02407_R3,Plate:MR005",1890 nM
same,potency estimated from few doses,"SIK3; compound concentrations:100 nM and 1000 nM (sheet 'Lestaurtinib' of Supplementary Table 1),run:Lestaurtinib_02422_R2,Plate:MR006",1760 nM
same,potency estimated from few doses,"SIK3; compound concentrations:100 nM and 1000 nM (sheet 'Lestaurtinib' of Supplementary Table 1),run:Lestaurtinib_02422_R3,Plate:MR006",1570 nM
same,potency estimated from few doses,"SIK3; compound concentrations:100 nM and 1000 nM (sheet 'Lestaurtinib' of Supplementary Table 1),run:Lestaurtinib_02437_R2,Plate:MR007",1400 nM
same,potency estimated from few doses,"SIK3; compound concentrations:100 nM and 1000 nM (sheet 'Lestaurtinib' of Supplementary Table 1),run:Lestaurtinib_02438_R1,Plate:MR008",1800 nM
same,potency estimated from few doses,"SIK3; compound concentrations:100 nM and 1000 nM (sheet 'Lestaurtinib' of Supplementary Table 1),run:Lestaurtinib_02438_R2,Plate:MR008",1720 nM
same,potency estimated from few doses,"SIK3; compound concentrations:100 nM and 1000 nM (sheet 'Lestaurtinib' of Supplementary Table 1),run:Lestaurtinib_02438_R3,Plate:MR008",1330 nM
same,potency estimated from few doses,"SIK3; compound concentrations:100 nM and 1000 nM (sheet 'Lestaurtinib' of Supplementary Table 1),run:Lestaurtinib_02443_R1,Plate:MR009",1970 nM
same,potency estimated from few doses,"SIK3; compound concentrations:100 nM and 1000 nM (sheet 'Lestaurtinib' of Supplementary Table 1),run:Lestaurtinib_02443_R2,Plate:MR009",1960 nM
same,potency estimated from few doses,SIK3; [1],964 nM
same,potency estimated from few doses,SIK3; [2],1240 nM
same,potency estimated from few doses,"SIK3; compound concentrations:100 nM and 1000 nM (sheet 'Lestaurtinib' of Supplementary Table 1),run:Lestaurtinib_02482_R3,Plate:MR011",1570 nM
same,potency estimated from few doses,"SIK3; compound concentrations:100 nM and 1000 nM (sheet 'Lestaurtinib' of Supplementary Table 1),run:Lestaurtinib_02487_R2,Plate:MR012",1700 nM
same,potency estimated from few doses,SIK3; [3],956 nM
same,potency estimated from few doses,SIK3; [4],1300 nM
